Test results: PubChem BioAssay
Active and inactive are the calls of the source.

What was measured:
[1] = E. coli DRC41 culture turbidity changes, primary screen, E. coli filamentation inducer project, strain DRC41, OD650, 48 h (AID 1152);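 further: E. coli MC1000 strain DRC41 lacking acrAB efflux pump and sulA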; details: E. coli DRC41 (acrAB sulA), higher = more signal, called active from +8 up or from −8 down
[2] = small-molecule binders of probe aLefty1, primary screen, biochemical, small-molecule microarray, 635/667 nm fluorescence (AID 1153); details: higher = more signal;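 further: score merges spot fluorescence with signal-to-noise ratio from the scanned slide images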
[3] = PSAC antagonists in infected red cells, primary screen, cell-based, P. falciparum Indochina, OD700, 1 h (AID 1154); details: P. falciparum Indochina infected RBC osmotic lysis, higher = more signal, called active from +8 up or from −8 down
[4] = PSAC antagonists in infected red cells, primary screen, cell-based, P. falciparum Indochina, OD700, 2 h (AID 1155);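 further: lysis reports solute entry through the parasite surface anion channel PSAC; channel blockers reduce lysis of infected cells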; details: P. falciparum Indochina infected erythrocytes, osmotic lysis OD700; higher = more signal, called active from +8 up or from −8 down
[5] = osmotic lysis modulators in infected erythrocytes, primary screen, PSAC antagonist project, cell-based, P. falciparum Indochina, OD700, 3 h (AID 1156); details: higher = more signal, called active from +8 up or from −8 down
[6] = PSAC antagonists in infected red cells, primary screen, cell-based, P. falciparum Indochina, OD700, 18 h (AID 1157); details: P. falciparum Indochina infected erythrocytes, osmotic lysis OD700, 18 h; higher = more signal, called active from +8 up or from −8 down
[7] = modulators of S6 phosphorylation in cells, primary screen, cell-based, A549, cytoblot, luminescence, serum-stimulated (AID 1158); details: A549 phospho-S6 cytoblot, 5 h, higher = more signal;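 further: serum-stimulated A549 lung adenocarcinoma cells; signal is phosphorylated S6 detected by cytoblot immunostaining with HRP secondary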
[8] = target: NADPH oxidase 2 (Homo sapiens) (UniProt P04839); assay: NOX2-dependent H2O2 signal modulators, primary screen, NOX inhibitor project, cell-based, HEK293-NOX2, PMA-stimulated, Amplex Red fluorescence (AID 1159); details: 45 min, higher = more signal, called active from +8 up or from −8 down; further: test concentration not given here
[9] = target: NADPH oxidase 4 (Homo sapiens) (UniProt Q9NPH5); assay: NOX4-dependent H2O2 signal modulators, primary screen, NOX inhibitor project, cell-based, HEK293-NOX4, tetracycline-induced, Amplex Red fluorescence (AID 1160); details: 45 min, higher = more signal, called active from +8 up or from −8 down
[10] = target: NADPH oxidase 5 (Homo sapiens) (UniProt Q96PH1); assay: NOX5-dependent H2O2 signal modulators, primary screen, NOX inhibitor project, cell-based, HEK293-NOX5, Amplex Red fluorescence (AID 1161); details: HEK293-NOX5, ionomycin, 45 min, higher = more signal
[11] = A549 cell viability effects, profiling panel, calcein-AM fluorescence, 48 h, basal (AID 1162); details: higher = more signal; further: test concentration not given here
[12] = adipocyte viability effects, profiling panel, cell-based, 3T3-L1 adipocytes, calcein-AM fluorescence, 48 h, basal (AID 1163); details: 3T3-L1 adipocytes viability, higher = more signal; further: test concentration not given here
[13] = HepG2 cell viability effects, profiling panel, calcein-AM fluorescence, 48 h, basal (AID 1164); details: higher = more signal; further: test concentration not given here
[14] = MM1S cell viability effects, profiling panel, calcein-AM fluorescence, 48 h, basal (AID 1165); details: higher = more signal;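 further: viability of MM1S multiple myeloma cells under basal unstimulated conditions; test concentration not given here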
[15] = basal RPMI8226 viability, no added stimulus, profiling panel, cell-based, calcein-AM fluorescence, 48 h, PK04 Diversity Set (AID 1166); details: RPMI8226 myeloma viability, higher = more signal;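 further: cells grown under basal conditions without added stimulus; test concentration not given here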
[16] = basal HepG2 mitochondrial membrane potential changes, profiling panel, cell-based, JC-1 fluorescence, 24 h, 100 nL compound (AID 1167); details: higher = more signal; further: test concentration not given here
[17] = basal 3T3-L1 adipocyte mitochondrial potential changes, profiling panel, cell-based, JC-1 fluorescence, 3T3-L1 adipocytes, 24 h, 100 nL compound (AID 1168); details: JC-1 mitochondrial fluorescence, higher = more signal, called active from +8 up or from −8 down; further: test concentration not given here
[18] = basal RPMI8226 mitochondrial membrane potential changes, profiling panel, cell-based, JC-1 fluorescence, 24 h, 100 nL compound (AID 1169); details: RPMI8226 myeloma, JC-1 mitochondrial potential fluorescence, higher = more signal; further: test concentration not given here
[19] = basal MM1S mitochondrial membrane potential changes, profiling panel, cell-based, JC-1 fluorescence, 24 h, 100 nL compound (AID 1170); details: higher = more signal; further: test concentration not given here
[20] = A549 lung cancer cell viability effects, profiling panel, resazurin fluorescence, 24 h, PK04 Diversity Set (AID 1171); details: higher = more signal, called active from +8 up or from −8 down; further: test concentration not given here

Chain of NADPH oxidase 2 (Homo sapiens) (P04839 whole entry, looked up): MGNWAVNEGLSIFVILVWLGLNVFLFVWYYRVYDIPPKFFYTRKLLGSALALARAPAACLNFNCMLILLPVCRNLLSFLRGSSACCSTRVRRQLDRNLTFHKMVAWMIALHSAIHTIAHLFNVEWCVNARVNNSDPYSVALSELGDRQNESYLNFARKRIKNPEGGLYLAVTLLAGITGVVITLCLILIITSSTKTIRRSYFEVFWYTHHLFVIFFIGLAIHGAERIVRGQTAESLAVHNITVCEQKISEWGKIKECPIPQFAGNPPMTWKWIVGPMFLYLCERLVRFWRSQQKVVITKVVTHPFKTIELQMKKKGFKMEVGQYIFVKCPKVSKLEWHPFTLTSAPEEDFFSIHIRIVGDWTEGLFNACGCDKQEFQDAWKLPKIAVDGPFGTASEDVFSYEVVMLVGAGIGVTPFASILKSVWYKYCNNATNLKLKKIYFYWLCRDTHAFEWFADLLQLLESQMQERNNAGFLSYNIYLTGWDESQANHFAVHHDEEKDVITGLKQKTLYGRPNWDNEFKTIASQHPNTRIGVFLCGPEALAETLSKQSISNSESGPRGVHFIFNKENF
Chain of NADPH oxidase 4 (Homo sapiens) (Q9NPH5 whole entry, looked up): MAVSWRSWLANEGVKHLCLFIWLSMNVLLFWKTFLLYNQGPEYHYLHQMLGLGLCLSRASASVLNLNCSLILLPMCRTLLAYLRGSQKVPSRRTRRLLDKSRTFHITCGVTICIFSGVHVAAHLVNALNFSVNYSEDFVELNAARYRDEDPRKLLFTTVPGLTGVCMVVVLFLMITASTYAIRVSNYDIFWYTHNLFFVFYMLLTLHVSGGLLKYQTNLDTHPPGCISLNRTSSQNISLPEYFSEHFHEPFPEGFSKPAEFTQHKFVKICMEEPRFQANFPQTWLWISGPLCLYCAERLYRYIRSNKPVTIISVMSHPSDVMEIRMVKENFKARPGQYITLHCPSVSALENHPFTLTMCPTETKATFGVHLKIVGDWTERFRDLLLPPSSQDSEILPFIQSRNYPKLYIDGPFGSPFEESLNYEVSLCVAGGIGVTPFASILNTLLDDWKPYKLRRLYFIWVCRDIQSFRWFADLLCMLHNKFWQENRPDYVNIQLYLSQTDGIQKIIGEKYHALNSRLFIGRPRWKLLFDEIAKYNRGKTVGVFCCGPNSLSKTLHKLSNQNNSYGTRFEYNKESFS
Chain of NADPH oxidase 5 (Homo sapiens) (Q96PH1 whole entry, looked up): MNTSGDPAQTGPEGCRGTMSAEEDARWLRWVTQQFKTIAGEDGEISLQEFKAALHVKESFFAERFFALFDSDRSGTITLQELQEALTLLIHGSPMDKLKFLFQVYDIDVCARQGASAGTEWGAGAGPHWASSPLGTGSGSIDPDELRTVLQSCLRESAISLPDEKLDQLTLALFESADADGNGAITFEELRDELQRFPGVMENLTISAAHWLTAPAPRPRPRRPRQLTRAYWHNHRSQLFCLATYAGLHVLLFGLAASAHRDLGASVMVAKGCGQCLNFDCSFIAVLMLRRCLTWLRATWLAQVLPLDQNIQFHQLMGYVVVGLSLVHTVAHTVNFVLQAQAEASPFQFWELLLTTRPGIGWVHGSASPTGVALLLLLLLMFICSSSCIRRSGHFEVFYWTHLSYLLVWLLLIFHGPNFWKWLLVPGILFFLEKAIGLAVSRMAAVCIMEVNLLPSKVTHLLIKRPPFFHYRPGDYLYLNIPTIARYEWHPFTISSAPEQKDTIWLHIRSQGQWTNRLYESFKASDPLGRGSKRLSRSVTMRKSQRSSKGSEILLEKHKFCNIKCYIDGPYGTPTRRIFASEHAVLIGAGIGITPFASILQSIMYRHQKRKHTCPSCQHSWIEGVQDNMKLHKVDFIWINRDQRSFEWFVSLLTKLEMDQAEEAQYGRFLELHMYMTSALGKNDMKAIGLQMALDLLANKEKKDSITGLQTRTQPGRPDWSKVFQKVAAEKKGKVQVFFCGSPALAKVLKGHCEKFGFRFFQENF

Structure (SMILES) | z-score [1] | composite z-score [2] | z-score [3] | z-score [4] | z-score [5] | z-score [6] | z-score [7] | z-score [8] | z-score [9] | z-score [10] | z-score [11] | z-score [12] | z-score [13] | z-score [14] | z-score [15] | z-score [16] | z-score [17] | z-score [18] | z-score [19] | z-score [20]
COCCOC(=O)N1C(=O)[C@@]2(c3cc(C#Cc4ccc(OC)cc4)ccc31)[C@H](c1ccc(OCCO)cc1)N1[C@H](c3ccccc3)[C@H](c3ccccc3)OC(=O)[C@H]1[C@@H]2C(=O)N1CCCCCCC1 | 0.543 (inactive) | 2.74 | 2 (inactive) | 0.481 (inactive) | 0.306 (inactive) | 0.0489 (inactive) | 1.59 | 0.928 (inactive) | 0.274 (inactive) | 1.19 | 0.571 | 1.96 | 0.856 | -0.0692 | 0.81 | -0.16 | -2.31 (inactive) | -0.684 | -1 | -0.436 (inactive)
C=CCC(OC(C)=O)[C@@H]1[C@@H](N(Cc2ccc(-c3cccc(C(F)(F)F)c3)o2)C(=O)c2cccc3ccccc23)c2cc(OCCCO)ccc2N1C(=O)c1ccc2ccccc2c1 (stereo not given in full) | -0.0766 (inactive) | 0.179 | 0.785 (inactive) | 0.434 (inactive) | 2.22 (inactive) | 0.286 (inactive) | 0.813 | -2.13 (inactive) | -1.74 (inactive) | -1.76 | 0.281 | 2.03 | 0.723 | -0.21 | -1.99 | 2.7 | -0.689 (inactive) | -0.556 | -0.102 | -0.453 (inactive)
COCCOC(=O)N1C(=O)[C@@]2(c3cc(C#CCC(C(=O)OC)C(=O)OC)ccc31)[C@H](c1ccc(OCCO)cc1)N1[C@H](c3ccccc3)[C@H](c3ccccc3)OC(=O)[C@H]1[C@@H]2C(=O)N1CCCCCCC1 | 0.759 (inactive) | 2.81 | 3.66 (inactive) | 1.98 (inactive) | 1.04 (inactive) | 0.901 (inactive) | -0.0522 | 2.05 (inactive) | 0.397 (inactive) | 2.28 | 0.52 | 0.586 | 0.496 | -0.169 | -0.602 | 0.119 | -2.24 (inactive) | -0.635 | -1.15 | 0.78 (inactive)
C=C(COC)/C(=C/C[C@H](OC(=O)c1ccncc1)c1cccc(OCCO)c1)c1cnc2ccccc2c1 | -0.223 (inactive) | 0.317 | 9.54 (active) | 0.936 (inactive) | 0.426 (inactive) | 0.431 (inactive) | 0.231 | -0.0605 (inactive) | 0.24 (inactive) | -0.3 | -0.0119 | 0.222 | 0.596 | -2.77 | -0.0229 | 0.327 | -0.0487 (inactive) | 0.568 | -0.704 | 0.251 (inactive)
CCCC[C@@H](O)C1=C(COC)Cn2c(=O)n(-c3ccccc3)c(=O)n2[C@H]1CO | 4.01 (inactive) | -0.224 | -0.0913 (inactive) | -0.696 (inactive) | -0.304 (inactive) | -2.74 (inactive) | 1.9 | -1.55 (inactive) | 0.208 (inactive) | 0.716 | 0.281 | 0.122 | 0.166 | 0.103 | 0.337 | 0.376 | -0.301 (inactive) | -0.197 | 0.794 | -0.783 (inactive)
Cc1ccc(S(=O)(=O)N2[C@@H](c3ccccc3)C(C(=O)O)=CC[C@H]2c2ccc(C#N)cc2)cc1 | -1.22 (inactive) | 0.114 | 4.02 (inactive) | 1.42 (inactive) | 1.6 (inactive) | 0.559 (inactive) | -0.316 | -0.229 (inactive) | -1.62 (inactive) | -1.54 | -0.283 | -0.287 | -0.187 | -0.44 | -0.471 | -0.556 | -0.633 (inactive) | -0.748 | 0.226 | -0.748 (inactive)
O=C1C2C=CC(C(O)c3cccc(O)c3)N(Nc3ccccc3F)C2C(=O)N1c1ccccc1 (stereo not given) | 0.906 (inactive) | 0.137 | 9.49 (active) | 1.43 (inactive) | 0.868 (inactive) | 0.0443 (inactive) | 3 | -4.98 (inactive) | -5.16 (inactive) | -6.27 | -0.769 | 0.906 | -1.28 | -1.95 | -1.9 | -1.66 | -1.85 (inactive) | 0.742 | -1.64 | 0.249 (inactive)
CN1C(=O)C2C=CC(C(O)c3ccc(-c4ccccc4)s3)N(Nc3ccccc3)C2C1=O (stereo not given) | -1.06 (inactive) | 0.612 | 2.55 (inactive) | 1.05 (inactive) | 0.156 (inactive) | 1.29 (inactive) | -0.857 | -1.21 (inactive) | -4.15 (inactive) | -1.81 | -0.485 | -1.2 | -0.99 | -0.467 | -1.64 | -1.44 | -0.896 (inactive) | -0.364 | -0.138 | -0.086 (inactive)
